High-throughput results (PubChem BioAssay)
In the library only some 21% were active in any assay of this set; here they are far more common.
Shiga toxin inh – A qHTS for Small Molecule Inhibitors of Shiga Toxin. Vero cells, Shiga toxin protein synthesis inhibition reporter. 290,000 tested, 9.2% active. inhibition, % at 38.7 µM; in the data active = inhibition mostly above about 28%, no sharp cut-off; inactive = mostly below about 43%
Pf growth 48h – Primary qHTS for delayed death inhibitors of the malarial parasite plastid, 48 hour incubation; P. falciparum luciferase growth in erythrocytes, 48 h; AID 504832, 2011; 310,000 tested, 5.9% active; Potency, µM (highest dose often 28.7 µM), hits mostly inhibitors
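Here the parasites carry a stable luciferase gene and grow inside erythrocytes in Albumax-based RPMI medium with compound for one erythrocytic cycle. Activity is scored as loss of luminescent signal.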
CHX counter – Cycloheximide Counterscreen for Small Molecule Inhibitors of Shiga Toxin | 300,000 tested, 12% active | max response, % | cell reporter, cycloheximide protein synthesis inhibition counterscreen; in the data active = max response mostly above about 13%, no sharp cut-off; inactive = mostly below about 14%; note: read at 38.3 µM for the half of the compounds with a filed dose
Pf growth 96h – Primary qHTS for delayed death inhibitors of the malarial parasite plastid, 96 hour incubation | P. falciparum luciferase reporter growth, 96 h | Potency, µM (series often up to 28.7 µM), usual class: inhibitors | 320,000 tested, 6.9% active
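Infected RBCs, 2% Hct / 0.05% parasitemia final; luciferase-reporter P. falciparum; cpd 96 h, 37 C, 5% CO2; luciferase detection reagent; luminescence.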
Giardia FBPA inh – qHTS Assay for Inhibitors of Fructose-1,6-bisphosphate Aldolase from Giardia Lamblia; purified Giardia FBPA; AID 2451, 2010; Potency, µM (doses to about 59.6 µM), most hits filed as inhibitors; A8B2U2; 290,000 tested, 0.71% active; note: nearly all actives have a fitted effect of over 55% in size
Target sequence (A8B2U2 whole entry, looked up): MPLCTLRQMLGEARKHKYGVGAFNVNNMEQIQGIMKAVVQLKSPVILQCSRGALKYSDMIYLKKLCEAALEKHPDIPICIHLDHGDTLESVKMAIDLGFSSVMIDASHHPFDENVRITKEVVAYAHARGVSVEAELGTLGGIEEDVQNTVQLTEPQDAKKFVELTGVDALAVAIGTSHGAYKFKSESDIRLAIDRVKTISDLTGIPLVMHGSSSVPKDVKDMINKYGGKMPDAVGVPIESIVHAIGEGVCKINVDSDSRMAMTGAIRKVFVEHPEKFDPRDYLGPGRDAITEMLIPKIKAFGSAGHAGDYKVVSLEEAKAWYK
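Giardia FBPA (40 nM reagent) was preincubated 10 min at RT with compound (up to 57.5 uM final), then substrate plus GAPDH/TPI/NAD/arsenate coupling system with diaphorase/resazurin was added; resorufin fluorescence (525/598 nm) was read after 20 min.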
NS1 function inh – qHTS Assay for Inhibitors of Influenza NS1 Protein Function; Potency, µM (doses to about 46.1 µM); 270,000 tested, 0.4% active; calls by dose curve; note: actives are rising curves; nearly all actives have a fitted effect of over 50% in size
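Compounds were scored for reversing the slow growth caused by influenza A NS1 in S. cerevisiae, measured by optical density at 600 nm. Assay medium contained 2% galactose at pH 6.0; NS1-free yeast of the same strain were the positive control.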
Large screens that a line does not name were inactive. Unless noted, calls come from the whole dose curve; as a rule, active = well fitted curve in the direction sought with a large enough effect; inconclusive = small, poorly fitted or top-dose-only effect, or another doubt; inactive = no such curve, though single readings can be large; an effect the other way counts as inactive or inconclusive.

O=C(O)c1cc2c(=O)c3ccccc3oc2nc1C(F)(F)F	none
CN(CC(=O)Nc1ccc(F)cc1)C(=O)c1ccc(OCc2ccccc2)cc1	none (no result: Shiga toxin inh, CHX counter, Giardia FBPA inh, NS1 function inh)
Cc1ccc(S(=O)(=O)N(C)C)cc1NC(=O)COC(=O)/C=C/c1ccc2c(c1)OCO2	CHX counter 17, Pf growth 96h inconclusive (no result: NS1 function inh)
C/C(CC(=O)Nc1cccc2c1CCCC2)=N\NC(=O)COc1ccccc1	Pf growth 96h 2.1µM
C=CCOn1c(=O)c(-c2ccc(F)cc2)[n+]([O-])c2ccccc21	none
COc1ccc(NC(=O)c2cnc(SC)nc2)cc1	CHX counter 32
CCOc1ccc(CNc2ccc(N3CCN(Cc4ccccc4)CC3)cc2)cc1	Pf growth 96h 9.3µM
CC(C)Sc1nnc(NC(=O)C2CC2)s1	Shiga toxin inh active, CHX counter 35.4, NS1 function inh inconclusive
CCOC(=O)c1c(-c2ccccc2)nc2cc(C)ccn12	Shiga toxin inh 76.0, CHX counter 53.7
Cc1cccc(Cl)c1OCCCn1ccnc1	Pf growth 48h inconclusive, Giardia FBPA inh inconclusive
NC(=O)c1c(NC(=O)Cc2cccs2)sc2c1CCC2	Shiga toxin inh 19, CHX counter 16
CC(=O)Nc1ccc(N=Cc2c(O)ccc3ccccc23)cc1	Pf growth 96h inconclusive
C/C(=N\NC(=O)c1c(Cl)cnn1C)c1cccc(NC(=O)C(C)C)c1	none
CCCCCn1c(CN2CCN(c3cccc(Cl)c3)CC2)nc2c1c(=O)[nH]c(=O)n2C	Pf growth 48h 13.1µM, Pf growth 96h inconclusive
CCCCC[C@]12Cc3cc(OC)c(OC)cc3C(O1)c1c(cc(C)n(-c3ccccc3)c1=O)O2	Pf growth 48h inconclusive
O=C(Nc1ccc(NC(=O)C2CCCCC2)nc1)c1ccccn1	Shiga toxin inh 81.4, CHX counter 43.6
CC(C)(C)C(=O)Nc1ccc(C(=O)N/N=C/c2ccccc2OC(=O)c2ccccc2)cc1	Pf growth 48h inconclusive, Pf growth 96h 4.1µM
O=C(C1CCN(S(=O)(=O)c2ccc(F)cc2)CC1)N1CC=C(c2ccccc2)CC1	Pf growth 48h 10µM, Giardia FBPA inh inconclusive
COc1cccc(NC(=O)CN2C(=O)COc3ccc(S(=O)(=O)N4CCCCCC4)cc32)c1	Pf growth 48h inconclusive, Pf growth 96h inconclusive
Cc1cc(C)c2sc(NC(=O)c3ccc([N+](=O)[O-])o3)nc2c1	Pf growth 48h inconclusive, Pf growth 96h inconclusive, Giardia FBPA inh inconclusive
C=CC(C1=CC(=O)C(OC)=CC1=O)c1ccc(OC)cc1 (stereo not drawn)	Giardia FBPA inh 19.9µM (no result: Shiga toxin inh, Pf growth 48h, CHX counter, Pf growth 96h, NS1 function inh)
COc1ccc([C@H]2CC(=O)C=C(c3ccc(CNC(=O)OC(C)(C)C)cc3)C2)cc1	Pf growth 48h 12µM, Pf growth 96h 5.9µM (no result: Shiga toxin inh, CHX counter, Giardia FBPA inh, NS1 function inh)
CCc1nnc(NS(=O)(=O)c2ccc(NC(=O)c3ccc(S(=O)(=O)N(CC)CC)cc3)cc2)s1	Pf growth 48h 13.1µM
CS(=O)(=O)N1CCN(c2ccc(NC(=O)c3ccc(-c4ccc(Cl)cc4)o3)cc2)CC1	Pf growth 96h inconclusive (no result: Pf growth 48h)
Cc1ccsc1CN(C)C(=O)CN1C(=O)NC(c2ccccc2)(c2ccccc2)C1=O	Pf growth 48h 13µM, Pf growth 96h 9.3µM (no result: Shiga toxin inh, CHX counter, Giardia FBPA inh, NS1 function inh)
COC1/C=C/OC2(C)Oc3c(C)c(O)c4c(O)c(c(/C=N/N5CCN(C)CC5)c(O)c4c3C2=O)NC(=O)/C(C)=C/C=C/C(C)C(O)C(C)C(O)C(C)C(OC(C)=O)C1C (stereo not drawn)	none (no result: Shiga toxin inh, Pf growth 48h, CHX counter, Pf growth 96h, NS1 function inh)
COc1ccc(-c2cn(-c3ccc(SC(F)F)cc3)c3[n+]2CCC3)cc1OC	Pf growth 48h inconclusive, Pf growth 96h inconclusive
Fc1ccc2c(c1)C(c1ccncc1)=NNC(c1ccc(Br)cc1)=N2	Pf growth 48h inconclusive, Pf growth 96h inconclusive
CSCc1nnc(NC(=O)c2ccc(S(=O)(=O)N(C)C)cc2)o1	Pf growth 48h inconclusive, Giardia FBPA inh inconclusive (no result: NS1 function inh)
CCc1ccc2[nH]c(=O)c(CN(CCCN3CCOCC3)C(=O)Nc3ccc(F)cc3)cc2c1	Pf growth 48h inconclusive
Cc1ccccc1SCCNC(=O)c1ccccc1Br	Shiga toxin inh 99, CHX counter 43, Pf growth 96h inconclusive
COc1cccc(N(CC(=O)NCCSCc2ccco2)S(=O)(=O)c2ccccc2)c1	Pf growth 48h inconclusive, Pf growth 96h inconclusive (no result: Giardia FBPA inh)
